Marburg entry inh = qHTS for inhibitors of binding or entry into cells for Marburg Virus; Marburg virus pseudotyped entry inhibition, cell reporter; Potency, µM (highest dose often 37.8 µM), actives largely listed as inhibitors; 300,000 tested, 1.8% active; AID 540276, 2011; calls by dose curve; tested in HEK293 cells
FMDV inh = High Throughput Screening for Foot and Mouth Disease Virus Antivirals; FMDV antiviral cell-based qHTS; Potency, µM (series often up to 57.9 µM), hits mostly inhibitors; 410,000 tested, 1.2% active; calls by dose curve; tested in HEK293T cells; further: read-out not given here; nearly all actives have a fitted effect of over 45% in size
Sm TGR inh = qHTS Assay for the Inhibitors of Schistosoma Mansoni Peroxiredoxins. Schistosoma mansoni thioredoxin glutathione reductase (TGR), Q962Y6. purified TGR, DTNB reduction, TNB absorbance 405 nm. Potency, µM (top dose mostly 114 µM), hits mostly inhibitors. 360,000 tested, 3% active. AID 485364, 2010; further: nearly all actives have a fitted effect of over 60% in size
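Kinetic colorimetric format: TGR-catalysed, NADPH-driven DTNB reduction monitored via TNB absorbance. Enzyme dispensed at 20 nM; compound exposure 15 min at room temperature before reaction start.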
LASV entry inh = qHTS for Inhibitors of binding or entry into cells for Lassa Virus; AID 540256, 2011; Potency, µM (doses to about 37.9 µM), usual class: inhibitors; 300,000 tested, 1.2% active; Lassa virus pseudotype entry inhibition, cell reporter; calls by dose curve; tested in HEK293 cells; further: nearly all actives have a fitted effect of over 50% in size
RE007 growth inh = qHTS Assay for Inhibitors of the HIV-1 protein Vpr | S. pombe RE007 Vpr strain, BacTiter-Glo ATP luminescence, 24 h | Potency, µM (top dose mostly 92.2 µM), hits mostly inhibitors | 360,000 tested, 0.21% active; active means well fitted falling curve with a large enough effect; inconclusive means small, poorly fitted or top-dose-only effect; inactive means no such curve, though single readings can be large or run the other way; further: nearly all actives have a fitted effect of over 50% in size
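Fission yeast RE007 carrying one integrated HIV-1 vpr copy, seeded at OD 0.01 in PMG+AL medium with 23 nL pinned compound. Grown 24 h at 30 degrees; viability read by BacTiter-Glo luminescence after 5 min.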
HCV inhibitor = qHTS Assay for Inhibitors of Hepatitis C Virus (HCV) | Huh7.5.1 HCVcc-Cre infection, luciferase reporter, 44 h | Potency, µM (top dose mostly 41.8 µM), usual class: inhibitors | 340,000 tested, 3.4% active | AID 651820, 2012
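Infectious HCV cell culture screen: compound-treated cells (1,000/well, pre-plated 4 h) are infected with HCVcc-Cre at roughly 0.5 moi and grown 44 h. Infection is quantified by luciferase signal after 15 min substrate incubation at room temperature.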
Numbers stand for hits; [ ] = dose if it differs, or a comment. This is a sample that favours compounds with a hit; in the whole collection about 7.2% have one here. Unless noted, the call rests on the fitted dose curve; in most records, active means well fitted curve in the direction sought with a large enough effect; inconclusive means small, poorly fitted or top-dose-only effect, or another doubt; inactive means no such curve, though single readings can be large; an effect the other way counts as inactive or inconclusive.

`COc1cc(/C=N/NC(=O)c2ccccc2Cl)ccc1Oc1ccc([N+](=O)[O-])cn1` gave FMDV inh inactive, Sm TGR inh inactive, RE007 growth inh inactive and HCV inhibitor 11.2µM.
Screening Cc1ccccc1OCCn1c(CCNC(=O)C2CCCCC2)nc2ccccc21 returned Marburg entry inh inactive, FMDV inh inactive, Sm TGR inh inactive and LASV entry inh inactive.
Cc1nc2scc(-c3ccccc3)c2c(=O)n1N was read as Marburg entry inh inactive, FMDV inh inactive, Sm TGR inh inactive[11.4 µM], LASV entry inh inactive, RE007 growth inh inactive and HCV inhibitor inactive.
For CCc1nnc(NC(=O)c2nc(S(=O)(=O)Cc3ccc(C)cc3)ncc2Cl)s1 the results were Marburg entry inh inconclusive, FMDV inh 28.2µM, Sm TGR inh 31.6µM, LASV entry inh inconclusive, RE007 growth inh inactive and HCV inhibitor inconclusive.
For CN(C)c1ccc(-c2nc(-c3cccs3)c(-c3cccs3)[nH]2)cc1 the results were Marburg entry inh inactive, FMDV inh inactive, Sm TGR inh inactive and LASV entry inh inconclusive.
`COc1ccc(N2C(=O)NC(=O)/C(=C\c3ccccc3[N+](=O)[O-])C2=O)cc1` gave Marburg entry inh inactive, FMDV inh inactive, Sm TGR inh 16µM, RE007 growth inh inactive and HCV inhibitor inactive.
Screening COc1ccccc1NC(=S)NC(=O)CC(C)C returned Marburg entry inh inactive, FMDV inh inactive, Sm TGR inh 28µM, LASV entry inh inactive, RE007 growth inh inactive and HCV inhibitor inactive.
Cc1oc(-c2cccc(Cl)c2)nc1CN1CCC(C(=O)N2CCN(c3ccccn3)CC2)CC1 was read as FMDV inh 20µM, RE007 growth inh inactive and HCV inhibitor inconclusive.
`O=C(c1cn(CCOc2ccccc2F)c2ccccc12)C1CCCCC1` gave Marburg entry inh inactive, FMDV inh inactive, Sm TGR inh inactive and LASV entry inh inactive.
For COc1cc(OC)c(OC)cc1CN1CCCC(n2cc(C(=O)N3CCCCC3)nn2)C1 (configuration not stated) the results were FMDV inh inactive.
`Cc1nc(NCc2ccccn2)c2ccccc2n1` gave Marburg entry inh inconclusive, FMDV inh inconclusive, Sm TGR inh inactive, LASV entry inh inactive, RE007 growth inh inactive and HCV inhibitor 10µM.
Screening O=C(Nc1cc(Sc2ccccn2)cc([N+](=O)[O-])c1)c1ccc([N+](=O)[O-])cc1 returned Marburg entry inh inconclusive, FMDV inh 22µM, Sm TGR inh inactive, LASV entry inh inconclusive, RE007 growth inh inactive and HCV inhibitor inconclusive.
`COc1cc2c(cc1NC(=O)CCCN1C(=O)CCC1=O)oc1ccccc12` gave Marburg entry inh inactive, FMDV inh inactive, Sm TGR inh inactive, LASV entry inh inactive, RE007 growth inh inactive and HCV inhibitor 11.2µM.
Screening C=CCn1c2ccccc2c(=O)c2cc(C#CC3(O)CCCCC3)ccc21 returned FMDV inh inactive, Sm TGR inh inactive, RE007 growth inh inactive and HCV inhibitor 10µM.
For COc1ccc(-c2csc(Nc3ncccc3C)n2)cc1 the results were Marburg entry inh inconclusive, FMDV inh inactive, Sm TGR inh inactive, LASV entry inh inconclusive, RE007 growth inh inconclusive and HCV inhibitor inconclusive.
Cc1[nH]c(=O)[nH]c(=O)c1/C=N/NC(=O)[C@H](C)N was read as FMDV inh inactive, Sm TGR inh 50.1µM, RE007 growth inh inactive and HCV inhibitor inactive.
`COCCn1c(C)cc(C(=O)COC(=O)c2c(C)nn(Cc3ccccc3)c2C)c1C` gave Marburg entry inh inconclusive, FMDV inh inactive, Sm TGR inh inactive, LASV entry inh 7.1µM, RE007 growth inh inactive and HCV inhibitor inconclusive.
`Cc1ccc(C(=O)N/C(=C\c2ccc(-c3ccccc3[N+](=O)[O-])o2)C(=O)NCCN(C)C)cc1` gave Marburg entry inh inconclusive, FMDV inh inactive, Sm TGR inh 1.41µM, LASV entry inh inactive, RE007 growth inh inactive and HCV inhibitor inactive.
CC(=O)Nc1ccc(S(=O)(=O)NCC(=O)OCC(=O)c2cc(C)n(-c3ccc4c(c3)OCO4)c2C)cc1 was read as Marburg entry inh inconclusive, FMDV inh inactive, Sm TGR inh inactive, LASV entry inh inactive and HCV inhibitor inactive.
Screening CC(C)C1(C)C(=O)N=C2C3=C(CCCC3)C(=O)N21 (configuration not stated) returned Marburg entry inh inactive.
Screening COc1ccc(-c2noc(CSc3nnc(C)n3-c3ccc(OC)cc3)n2)cc1 returned Marburg entry inh inactive, FMDV inh inconclusive, Sm TGR inh inactive and LASV entry inh inconclusive.
For Cc1ccc(C2C(C#N)=C(N)Oc3c2oc(CO)cc3=O)o1 (configuration not stated) the results were Marburg entry inh inactive, FMDV inh inactive, Sm TGR inh 39.8µM, LASV entry inh inactive, RE007 growth inh inactive and HCV inhibitor inactive.
COc1ccccc1/C=C/C(=O)Nc1nc2n(n1)C(c1ccc(F)cc1)C=C(c1ccccc1)N2 (configuration not stated) was read as Marburg entry inh inconclusive, FMDV inh inactive, Sm TGR inh inactive and LASV entry inh inconclusive.
`COc1cnc(-c2ccccn2)nc1Sc1cccc(Cl)c1` gave Marburg entry inh inconclusive, FMDV inh inactive, Sm TGR inh inactive, LASV entry inh inconclusive, RE007 growth inh inactive and HCV inhibitor 7.08µM.
COC(=O)CC=C[C@@H](C)[C@@H](Cc1ccccc1Br)OC was read as Marburg entry inh inactive and LASV entry inh inactive.
C#CCOc1ccc(C2C3=C(CCCC3=O)N(CC(=O)O)C3=C2C(=O)CCC3)cc1Br was read as Marburg entry inh inactive, FMDV inh inactive, Sm TGR inh 40µM, LASV entry inh inactive, RE007 growth inh inactive and HCV inhibitor inactive.
For Cc1cccc(CNCCc2c[nH]c3ccccc23)c1 the results were Marburg entry inh 10µM, FMDV inh inactive, Sm TGR inh inconclusive, LASV entry inh inconclusive, RE007 growth inh inactive and HCV inhibitor inconclusive.
Cc1noc(C)c1C(=O)N1CCC[C@@]2(CCN(c3ccccn3)C2)C1 was read as FMDV inh inactive.
